# Assay outcomes: PubChem BioAssay, National Center for Advancing Translational Sciences (NCATS)
# The list is not random: actives were taken first. Their share in the collection is about 0.71%.
# FBPA coupling cs: qHTS Assay for Inhibitors of Fructose-1,6-bisphosphate Aldolase from Giardia Lamblia: Coupling assay counterscreen | hit rate 0.67% among 290,000 | activity change, negative = inhibition, % at 58.2 µM, hits read low | coupling enzyme system counterscreen, AmpLite Red fluorescence; in the data active = activity change below about -30%
#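 First, compound is pin-transferred into glyceraldehyde-3-phosphate coupling-enzyme reagent at 57.5 uM final and held 10 min at RT. Next, substrate, coupling system and AmpLite Red are added. After 20 min RT, fluorescence (525/598 nm) is read.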
# PI4K2A block: qHTS for small molecular inhibitors of PI4K2A; Phosphatidylinositol 4-kinase type 2-alpha (Homo sapiens), Q9BTU6; purified PI4K2A, ADP-Glo luminescence, 1 h; stronger effect = lower value; activity change, negative = inhibition, % at 76.9 µM; hit rate 0.13% among 420,000; in the data active = activity change below about -50%; inconclusive = mostly about -30% to -49%;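 also: -100% = wells without enzyme as full effect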
#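 PI4K2A activity was measured by ADP-Glo luminescence: enzyme (4 ug/mL stock) and phosphatidylinositol (1.2 mM stock) in Tris pH 7.5/MgCl2/EGTA/Triton X-100 buffer were reacted with ATP (300 microM stock) for one hour at ambient temperature.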
# Eya2 phos inh: qHTS Assay for Inhibitors of the Phosphatase Activity of Eya2. Protein phosphatase EYA2 (Homo sapiens), O00167. AID 488837, 2010. hit rate 0.006% among 330,000. Potency, µM (series often up to 76.9 µM), without a hit: at the highest dose activity, negative = inhibition, hits mostly inhibitors. recombinant Eya2, OMFP fluorescence dephosphorylation (OMFP is methylfluorescein phosphate); also: potency is read from the fitted curve at half-maximal effect
#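 Eya2 (0.2 uM) preincubated 10 min at ambient with compound, then OMFP substrate added at 50 uM; 10 min reaction in 50 mM HEPES pH 7.5, 50 mM NaCl, 5 uM MgCl2, 0.05% BSA, 1 mM DTT. Fluorescence read at Ex 485/Em 525 nm.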
# USP1 inh: Inhibitors of USP1/UAF1: Primary Screen; Ubiquitin carboxyl-terminal hydrolase 1 (Homo sapiens), O94782; recombinant USP1/UAF1, Ub-Rhodamine cleavage fluorescence; Potency, µM (doses to about 57.1 µM), inactives show at the highest dose activity change, negative = inhibition, hits mostly inhibitors; hit rate 0.23% among 390,000; also: potency is read from the fitted curve at half-maximal effect; nearly all actives have a fitted effect of over 60% in size
#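 1 nM enzyme complex + cpd, 15 min RT; start with Ub-Rho 150nM final; kinetic fluorescence ex 480/em 540, 6 reads q60 s. Buffer 50mM HEPES pH 7.8, 0.5mM EDTA, 0.1 mg/ml BSA, 1mM TCEP, 0.01% Tween-20.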
# GALK inh: qHTS Assay for Inhibitors of Human Galactokinase (GALK); P51570; hit rate 0.007% among 270,000; AID 1868, 2009; Potency, µM (top dose mostly 57.5 µM), for the others: at the highest dose activity change, negative = inhibition, actives largely listed as inhibitors; Purified GALK, Kinase-Glo residual ATP luminescence; also: potency is read from the fitted curve at half-maximal effect
#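 The enzyme phosphorylates galactose (100 uM) using ATP (35 uM); inhibition is detected as higher residual ATP, quantified by bioluminescence after 1 h reaction at room temperature, pH 8.0.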
# USP2a inh: qHTS Assay for Inhibitors of Ubiquitin-specific Protease USP2a Using CHOP2 as the Reporter; Ubiquitin carboxyl-terminal hydrolase 2 (Homo sapiens), O75604; USP2 core, Ub-CHOP2 coupled fluorogenic reporter, 485/531; Potency, µM (titrated, usually from 38.3 µM), inactives show at the top dose activity change, negative = inhibition, most hits filed as inhibitors; hit rate 0.01% among 330,000; AID 463254, 2010;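 also: potency is read from the fitted curve at half-maximal effect; plate controls were DMSO wells for no effect and full inhibition by NEM control for full effect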
# Target sequence (O75604 whole entry, looked up): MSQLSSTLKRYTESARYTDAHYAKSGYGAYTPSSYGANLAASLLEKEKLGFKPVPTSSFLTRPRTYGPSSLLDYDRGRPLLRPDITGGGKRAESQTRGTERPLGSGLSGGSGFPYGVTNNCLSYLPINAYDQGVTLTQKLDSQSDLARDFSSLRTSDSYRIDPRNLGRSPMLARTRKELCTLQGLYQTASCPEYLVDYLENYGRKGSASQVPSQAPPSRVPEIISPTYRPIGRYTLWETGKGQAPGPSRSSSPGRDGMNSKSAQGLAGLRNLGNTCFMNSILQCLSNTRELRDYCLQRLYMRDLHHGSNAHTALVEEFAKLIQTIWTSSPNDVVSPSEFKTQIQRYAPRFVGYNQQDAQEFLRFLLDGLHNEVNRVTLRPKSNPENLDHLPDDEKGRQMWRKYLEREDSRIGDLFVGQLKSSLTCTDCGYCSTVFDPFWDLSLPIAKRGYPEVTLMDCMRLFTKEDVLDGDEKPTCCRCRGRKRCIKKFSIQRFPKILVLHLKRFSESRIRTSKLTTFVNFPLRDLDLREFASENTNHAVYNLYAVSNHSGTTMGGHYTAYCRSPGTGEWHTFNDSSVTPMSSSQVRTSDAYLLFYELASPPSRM
#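 Cell-free coupled assay: 10nM USP2 core preincubated 30min RT with compound in Tris-HCl pH 8.0/CaCl2/CHAPS buffer, then 25nM Ub-CHOP2 and 25nM reporter substrate; fluorescence (Ex 485/Em 531) read after 60min RT, normalized to NEM inhibition, concentration-response curves fitted.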
# * hit, by the source's call; u = inconclusive; x = no result shown. Unless noted, calls follow the shape of the dose curve; as a rule, active = well fitted curve in the direction sought with a large enough effect; inconclusive = small, poorly fitted or top-dose-only effect, or another doubt; inactive = no such curve, though single readings can be large; an effect the other way counts as inactive or inconclusive. Unless noted, % is scaled to controls: 0 for no effect and ±100 for the full control effect.
SMILES,FBPA coupling cs,PI4K2A block,Eya2 phos inh,USP1 inh,GALK inh,USP2a inh
C/C(CCN1CCCCc2nc(C)c(C)cc21)=N\O[C@@H](C)CN1CCCc2nc(C)c(C)cc21,2,x,x,x,x,x
O=C1c2cccc(O)c2C(=O)c2c(O)cccc21,0,-2,2%,x,x,3%
CC(c1ccccc1)N1CCn2c(nc3cc(NC(=O)NC4CCCCC4)ccc32)C1 (centres undefined),-46*,3,-2%,-6%,2%,-6%
CC(C)NC(=O)CC1Nc2c3ccccc3nc(=S)n2C1=O (centres undefined),-35*,4,7%,3%,-1%,-1%
CSc1ccc(C2C(C#N)=C(N)Oc3c2ccc(=O)c2c(C)oc(C)c32)cc1 (centres undefined),-36*,-13,20%,u,0%,3%
COc1ccc(S(=O)(=O)Nc2cccc3ccc(O)cc23)cc1,x,3,x,-16%,x,x
Oc1ccc(C=Nc2ccccc2-c2nc3ccccc3[nH]2)c(O)c1,-7,1,9%,-12%,-2%,-3%
O=C1c2ccccc2C(=O)c2[nH]cnc21,-24,1,-16%,-18%,-3%,2%
O=c1c(-c2ccccc2)coc2cc(O)cc(O)c12,-35*,x,x,x,x,x
CC(C)C(=O)Nc1cccc(C(F)(F)F)c1,x,1,x,x,x,x
C[C@@H]1CCN(C(=O)[C@H](CCCN=C(N)N)NS(=O)(=O)c2cccc3c2NC[C@H](C)C3)[C@@H](C(=O)O)C1,x,-1,x,x,x,x
COc1ccc(CNc2ccc3cn[nH]c3c2)c(OC)c1OC,-47*,-8,11%,u,4%,-2%
CC1=Nc2cccc3cccc(c23)N1C,-32*,-6,4%,2%,0%,4%
COc1ccccc1C1Nc2cccc3cccc(c23)N1,-11,0,16%,-20%,-2%,1%
CC(=NNC(=S)N1CCCC1)c1ccccn1,x,-12,x,-9%,x,x
CN(C)c1ccc(-c2[nH][nH]c(=O)c2NC(=O)c2ccc3ccccc3n2)cc1,x,-65*,x,x,x,x
CCCCC1=CC2=CC(=O)C(C)(OC(=O)CC)C(=O)C2=CN1Cc1ccc(OC)cc1 (centres undefined),-11,4,1%,-25%,3%,4%
CCCCn1c(NC(=O)c2ccc(Br)o2)c(S(=O)(=O)c2ccccc2)c2nc3ccccc3nc21,-6,-5,14%,28µM*,-5%,-1%
[O-][N+]1=c2ccc(Nc3ccccc3)cc2=NC12CCCCC2,-50*,-10,-13%,u,4%,2%
CCN(CC)CCNC(=O)c1ccc2c(c1NCCO)C(=O)c1ccccc1C2=O,-31*,-15,-10%,-17%,10%,-1%
C/C(Cn1nnc([N+](=O)[O-])n1)=N\NC(=O)c1ccc(C)cc1,-38*,-3,1%,-6%,1%,1%
O=C(Cc1ccccc1Nc1c(Cl)cccc1Cl)OCO/N=[N+](\[O-])N1CCCC1,-25,x,x,x,x,x
COC1=C(Nc2ccc(OC)cc2)C(=O)c2ccccc2C1=O,-34*,-19,-1%,-18%,5%,-10%
COC(=O)C1=C(C(=O)OC)[C@@H]2N(C)c3ccccc3[C@@]23C[C@@H](C(=O)OC)N(S(=O)(=O)c2ccc(C)cc2)C3=N1,0,x,x,x,x,x
COC(=O)CSc1nc(-c2ccccc2)cc(-c2ccco2)c1C#N,-32*,4,-9%,-16%,-1%,-10%
COc1ccc(C2=C(N3CCN(c4cccc(C)c4)C(C)C3)c3ccccc3C2=O)cc1 (centres undefined),x,3,x,u,x,x
